# In the library only some 1.9% were active in any assay of this set; here they are far more common.
# aDG glyco up: increases alpha dystroglycan glycosylation. Pro5-aDG cells, alpha-DG glycosylation AlphaScreen (IIH6); 0% Pro5, 100% B10-LARGE cell signal. activation, % at 10 µM. hit rate 0.22% among 360,000;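 active means activation of at least 8% versus controls, or a plate z-score of at least 8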;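 further: Pro5 are CHO cells carrying HIG-tagged alpha-DG that lacks glycosylation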
# Rev-erbA mod: modulators of human Rev-erb alpha DNA binding; P20393; Rev-erbα–FITC-DNA binding, fluorescence polarization, 90 min; activity, % at 10 µM; hit rate 0.79% among 370,000;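 active means activity above about 14%, limit read from the data; passing the limit was not always enough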;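 further: 0% = DMSO wells with 35 nM protein and 100% = DMSO wells with 750 nM protein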
# Target sequence (P20393 whole entry, looked up): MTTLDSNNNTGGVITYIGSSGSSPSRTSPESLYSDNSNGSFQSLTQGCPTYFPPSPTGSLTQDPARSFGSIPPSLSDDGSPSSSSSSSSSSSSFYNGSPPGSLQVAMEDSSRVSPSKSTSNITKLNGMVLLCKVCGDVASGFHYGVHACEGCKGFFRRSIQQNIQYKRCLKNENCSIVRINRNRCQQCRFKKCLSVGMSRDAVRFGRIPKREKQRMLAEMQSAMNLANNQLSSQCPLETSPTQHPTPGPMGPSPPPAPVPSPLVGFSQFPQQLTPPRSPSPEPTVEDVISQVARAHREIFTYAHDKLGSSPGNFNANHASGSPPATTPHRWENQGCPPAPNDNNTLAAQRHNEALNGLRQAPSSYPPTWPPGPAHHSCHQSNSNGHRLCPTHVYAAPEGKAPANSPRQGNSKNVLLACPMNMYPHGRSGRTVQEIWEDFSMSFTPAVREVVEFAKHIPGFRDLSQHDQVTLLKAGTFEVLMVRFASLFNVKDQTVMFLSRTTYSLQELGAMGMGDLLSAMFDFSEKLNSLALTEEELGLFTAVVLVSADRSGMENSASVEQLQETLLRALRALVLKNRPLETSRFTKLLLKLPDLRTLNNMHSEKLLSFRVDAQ
# NCF1 inh: p47phox (human) inhibition; P14598; p47phox/p22phox peptide binding, fluorescence polarization, 2 h; inhibition, % at 24.7 µM; hit rate 0.53% among 220,000; AID 1274;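 active means inhibition above about 30%, limit read from the data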;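 further: 0% = p47phox with labelled peptide and 100% = labelled peptide alone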
# PG9 binder: PG9 antibody binding by small molecule; hit rate 0.43% among 360,000; TR-FRET gp120-PG9 antibody binding; AID 624416; inhibition, % at 6.7 µM; in the data active means inhibition above about 8.5%
# ZTA counter: ZTA (EBV) inhibition in EBNA-1 counter-screen. hit rate 0.15% among 320,000. AID 2234. ZTA-DNA binding, fluorescence polarization. P03206. inhibition, % at 11 µM; in the data active means inhibition above about 33%
# EBNA-1 inh: blocks EBNA-1 binding to DNA; EBNA-1 DNA binding, fluorescence polarization; inhibition, % at 14.8 µM; hit rate 0.34% among 300,000; in the data active means inhibition above about 28%
# ZTA inh confirm: EBV ZTA DNA binding inhibition, confirmation. shares compounds with ZTA counter. Zta-ZRE DNA binding, fluorescence polarization. inhibition, % at 11.1 µM. hit rate 30% among 320. AID 2361;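 active means mean inhibition across triplicate runs above the hit threshold derived for the original primary screen, cut at about 33% in these data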;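 further: 0% = Zta with DMSO and 100% = wells lacking Zta protein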
# EBNA1 counter: counter-screen for ZTA inhibitors: EBNA-1 DNA binding inhibition; 320 tested, under 10 active; shares compounds with ZTA counter; fluorescence polarization; inhibition, % at 14.8 µM; AID 2362; call rule not given here
# Starred values were filed as active, the others as inactive; . = not tested or not shown; + = active, no number; ! = not active in a repeat.
SMILES,aDG glyco up,Rev-erbA mod,NCF1 inh,PG9 binder,ZTA counter,EBNA-1 inh,ZTA inh confirm,EBNA1 counter
COCCNC(=O)c1cc(-c2ccccc2)nn1CC1CC(c2cccnc2)=NO1 (stereo not given),0.3,-0.1,.,0.1,+,9.0,3.4,0.1
COc1cc(C#Cc2c(-c3cncn3C)n(C)c3ccc(-c4ccc(OC)c(OC)c4)cc23)cc(OC)c1,3.6,5.7,.,0.0,37.8*,.,35.9*,7.3
COc1ccc(-c2nc(N)n(C(=O)c3cccs3)n2)cc1,0.2,-1.4,-11.3,0.9,79.0*,9.8,-6.2,-9.7
Cc1cc(=O)oc(C)c1C(=O)OCC(=O)c1ccc(Cl)cc1,1.0,-1.4,-2.9,-1.9,35.9*,-0.9,-6.2,-9.8
CCCCCCCCCCC[C@@H](C[C@H]1OC(=O)[C@H]1CCCCCC)OC(=O)[C@@H](CC(C)C)NC=O,.,-6.5,.,.,.,.,.,.
CCOc1cc(/C=C\c2[nH]c(=O)[nH]c(=O)c2[N+](=O)[O-])ccc1OC(C)CC (stereo not given),.,1.9,-8.1,-3.7,38.6*,9.0,42.7*,-2.5
COc1cccc2c1C(=O)c1c(O)c3c(c(O)c1C2=O)C[C@@](O)(C(=O)CO)C[C@@H]3OC1CC(N)C(O)C(C)O1 (stereo not given in full),-0.6,-12.5,.,-12.8,.,.,.,.
Nc1c(O)ccc2c1C(=O)c1ccccc1C2=O,.,-13.3,79.8*,-45.1,40.5*,9.5,34.5*,6.4
Cc1ccc2[nH]c(=O)c(CN(C)C(=O)c3cccs3)cc2c1,0.1,4.6,-4.4,-2.0,-9.4,-17.9,.,.
CC(C)(C)n1nnnc1C(c1cccc(C#N)c1)N1CCCc2ccccc21 (stereo not given),0.0,-0.2,-9.3,0.3,44.1*,13.2,1.4,0.8
COc1ccc(CNC(=O)c2cc3cc(OC)ccc3oc2=O)cc1,0.0,1.0,.,-1.4,1.8,-4.1,.,.
C[C@H]1[C@@H](N(C)CC2CCCCC2)CC[C@@]23CCCN2C(=O)CCC[C@@H]13,.,3.4,.,.,.,.,.,.
COc1ccc(Cn2c(SCc3ccc(C)cc3)nc3cc(OC)c(OC)cc3c2=N)cc1Cl,-0.8,5.8,35.0*,-0.1,35.4*,8.9,11.7,23.5
COc1cccc2c1C(=O)c1c(O)c3c(c(O)c1C2=O)C[C@@](O)(C(=O)CO)C[C@@H]3O[C@H]1C[C@H](N)[C@H](O)[C@H](C)O1,-0.3,-2.7,-253.4,-13.6,77.9*,24.6,97.8*,-8.0
CC(=O)OC1CC(C)(C)N(OC(=O)c2ccccc2)C(C)(C)C1,-0.1,4.4,0.3,0.9,3.4,-15.9,.,.
N#Cc1ccc(/C=C2\CC3(OC(=O)C4CCCCC4)CCCN2C3)cc1 (stereo not given),.,0.7,.,.,.,.,.,.
O=C1C(=Cc2ccc(Br)o2)C(=O)c2ccccc21,0.3,.,-17.3,.,51.9*,1.6,50.7*,13.3
Nc1c(C(=O)NCc2ccc(F)cc2)c2nc3ccccc3nc2n1CCCN1CCOCC1,3.6,-5.4,-41.3,1.3,65.8*,7.1,10.6,1.2
CCOC(=O)C1Nc2ccc(C(=O)O)cc2C2C=CCC12 (stereo not given),0.1,14.3,.,-3.5,60.1*,4.8,23.1,-13.2
CCOc1ccc(CCNC(=O)c2cc3sccc3n2CC)cc1OC,.,4.5,.,.,.,.,.,.
Cc1cc(C)cc(C(=O)OCCN2CCN(C3CN(Cc4cn(Cc5ccc([N+](=O)[O-])cc5)nn4)S(=O)(=O)C3)CC2)c1 (stereo not given),.,2.4,.,.,.,.,.,.
CC1CCN(C(=O)COC(=O)c2n[nH]c(=O)c3ccccc23)CC1,-0.3,3.9,.,-0.4,35.6*,.,-0.8,-7.2
Fc1ccc(C(Nc2ccccn2)c2c[nH]c3ccccc23)cc1 (stereo not given),0.3,4.9,3.5,-2.8,9.3,11.0,.,.
Cc1cccc(CN2C(=O)/C(=C\c3ccc(C(=O)NCCCN4CCN(C)CC4)cc3)Oc3ccccc32)c1,0.8,-7.1,.,2.2,69.7*,5.4,49.8*,-9.7
CCc1ccc(Nc2nnc(SCn3nnc4ccccc4c3=O)s2)cc1,0.1,3.2,-17.2,-0.7,2.9,-15.3,.,.
SMILES,aDG glyco up,Rev-erbA mod,NCF1 inh,PG9 binder,ZTA counter,EBNA-1 inh,ZTA inh confirm,EBNA1 counter
C#CCOCCOCCOCCNc1nc(N2CCN(C(=O)CCCCCCCCCCNC(=O)[C@H]([C@@H](C)CC)n3cc(CCCCCN)nn3)CC2)nc(N2CCN(C(=O)CCCCCCCCCCNC(=O)[C@H]([C@@H](C)CC)n3cc(CCCCN=C(N)N)nn3)CC2)n1,0.2,.,.,.,163.3*,5.1,54.5*,-15.0
CC1=CC(C)(C)Nc2ccccc21,-0.1,-3.7,13.5,0.4,38.6*!,13.9,21.6,10.8
NC1=NC(=O)/C(=C/c2ccc(-c3ccc(S(N)(=O)=O)cc3)o2)S1,-0.2,-30.0,.,-13.0,37.3*,10.5,17.6,11.0
NC(=O)c1cc[n+](CC2=C(C(=O)O)N3C(=O)[C@H](NC(=O)C(c4ccccc4)S(=O)(=O)[O-])C3SC2)cc1 (stereo not given in full),.,2.8,.,.,.,.,.,.
CC(=O)c1sc(NC(=O)COc2c(C)cc(Cl)cc2C)nc1C,.,.,-14.9,.,1.2,4.4,.,.
O=C(COC(=O)c1ccc(Sc2ncn[nH]2)c([N+](=O)[O-])c1)Nc1ccc(Cl)c(Cl)c1,.,-6.1,.,.,.,.,.,.
CCOC1(OCC)N=C(N)C2(C#N)C(c3cccc(C)c3)C12C#N (stereo not given),-0.1,3.4,-8.7,0.4,67.3*,5.0,-6.0,-7.7
Cc1cc(=O)n2c(C(=O)Nc3ccc(C)c(C)c3)c(C(=O)Nc3ccccc3)sc2n1,-0.2,-0.4,-27.2,0.9,53.2*,10.5,12.6,78.2*
CC/C(=N/NC(=O)c1ccc(Br)cc1)c1ccc(OCCN2CCOCC2)cc1,-0.2,0.2,-7.3,-0.7,-7.7,9.3,.,.
O=C(Nc1ccc(-c2nc3ccc(NC(=O)c4cccs4)cc3[nH]2)cc1)c1cccs1,0.3,-15.8,-15.4,1.7,55.3*,-12.1,43.0*,3.9
Cn1nnnc1Sc1ncnc2scc(-c3cc4ccccc4o3)c12,-0.7,-0.1,.,-2.1,37.7*,.,30.1,-9.0
CCN(CC)c1ccc(/C=C/c2ccc3ccc(OC)cc3[n+]2CC)cc1,0.3,-2.2,.,-34.2,50.1*,11.3,30.1,-1.4
COc1ccc(C(=O)N(C)[C@H]2C[C@H]3c4[nH]c5cccc(-c6ccccc6)c5c4CCN3C[C@H]2[C@H](C)O)cc1,.,9.1,.,.,.,.,.,.
O=C(Nc1cccc(-c2cn3ccccc3n2)c1)c1cc2ccccc2oc1=O,-0.1,-23.4,43.5*,-1.8,36.4*,6.2,34.8*,-1.1
O=C(Nc1ccc2c(c1)CCCN2C(=O)c1cccs1)c1c(F)cccc1Cl,0.0,9.6,.,-0.1,42.3*,-10.8,2.8,-2.9
CC(=O)c1cccc(NC(=O)NNC(=O)c2ccc3ccccc3c2)c1,0.0,-3.3,.,0.8,76.4*,9.6,-10.3,-4.8
O=C1C=C(N2CCOCC2)c2ccccc2C1=O,1.5,-3.9,.,-9.7,53.9*,-4.9,68.1*,-11.4
Cc1ccc(NC(=O)c2ccc(CS(=O)(=O)Cc3ccccc3C)o2)c(C)c1,.,4.1,.,.,.,.,.,.
